Compound activity (PubChem BioAssay)
PKM2 act – qHTS Assay for Activators of Human Muscle isoform 2 Pyruvate Kinase; Pyruvate kinase PKM (Homo sapiens), P14618; purified PKM2, Kinase-Glo ATP luminescence, activation; response scale: 0% is enzyme alone, no compound; Potency, µM (highest dose often 57.5 µM), for inactives: at the highest dose activation, hits mostly activators; 0.34% of 260,000 active; note: potency is the fitted concentration of half-maximal effect; nearly all actives have a fitted effect of over 55% in size
Target sequence (P14618 whole entry, looked up, canonical isoform): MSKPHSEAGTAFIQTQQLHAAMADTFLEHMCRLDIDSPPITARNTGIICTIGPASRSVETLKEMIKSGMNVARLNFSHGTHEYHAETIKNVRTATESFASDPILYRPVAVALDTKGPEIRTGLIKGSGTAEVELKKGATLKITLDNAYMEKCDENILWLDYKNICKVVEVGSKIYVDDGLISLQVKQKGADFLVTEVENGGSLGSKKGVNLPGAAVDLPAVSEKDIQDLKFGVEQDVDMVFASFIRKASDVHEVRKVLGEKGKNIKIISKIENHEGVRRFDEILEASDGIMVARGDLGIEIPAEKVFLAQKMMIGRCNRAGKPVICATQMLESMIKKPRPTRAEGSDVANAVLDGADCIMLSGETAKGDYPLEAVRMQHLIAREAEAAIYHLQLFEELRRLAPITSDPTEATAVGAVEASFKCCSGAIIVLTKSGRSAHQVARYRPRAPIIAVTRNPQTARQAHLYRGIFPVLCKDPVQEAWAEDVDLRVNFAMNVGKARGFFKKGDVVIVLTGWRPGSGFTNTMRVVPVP
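Kinase-Glo luminescence reports ATP generated from ADP (0.1 mM) and PEP (0.5 mM) by purified hPK-M2 after 1 h at room temperature, pH 7.2 imidazole buffer; intermediate enzyme activity allows detecting inhibitors and activators.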
TrxR1 inh – qHTS Assay for Inhibitors of Mammalian Selenoprotein Thioredoxin Reductase 1 (TrxR1): qHTS; AID 588453, 2011; recombinant rTrxR1, NADPH fluorescence consumption, selenite substrate; Potency, µM (series often up to 114 µM), for the others: at the top dose activity change, negative = inhibition, actives largely listed as inhibitors; Thioredoxin reductase 1, cytoplasmic (Rattus norvegicus), O89049; 1% of 390,000 active; note: potency is the fitted concentration of half-maximal effect; nearly all actives have a fitted effect of over 65% in size
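Rat TrxR1 (90 nM in the dispensed reagent) was pre-reduced with 400 uM NADPH for 5 min at room temperature, then incubated with compound for 15 min. After 400 uM selenite was added, NADPH fluorescence (Ex 340/Em 450 nm) was followed for 8 min.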
GALK inhibitor – qHTS Assay for Inhibitors of Human Galactokinase (GALK) | 0.007% of 270,000 active | Purified GALK, Kinase-Glo residual ATP luminescence | AID 1868, 2009 | P51570 | Potency, µM (titrated, usually from 57.5 µM), for the others: at the highest dose activity change, negative = inhibition, most hits filed as inhibitors; note: potency is the fitted concentration of half-maximal effect
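ATP-depletion format; final 35 uM ATP, 100 uM D-galactose, 5 nM enzyme; pH 8.0 HEPES/Mg2+ buffer; 60 min RT; luminescence read 10 min after detection reagent.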
PI4K2A inh – qHTS for small molecular inhibitors of PI4K2A. activity change, negative = inhibition, % at 76.9 µM. purified PI4K2A, ADP-Glo luminescence, 1 h; hits give low values. AID 1346378, 2018. 0.13% of 420,000 active; in the data active = activity change below about -50%; inconclusive = mostly about -30% to -49%;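 note: -100% = wells without enzyme as full effect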
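PI4K2A activity was measured by ADP-Glo luminescence: enzyme (4 ug/mL stock) and phosphatidylinositol (1.2 mM stock) in Tris pH 7.5/MgCl2/EGTA/Triton X-100 buffer were reacted with ATP (300 microM stock) for one hour at ambient temperature.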
TrxR1 substrate – qHTS Assay for Substrates of Mammalian Selenoprotein Thioredoxin Reductase 1 (TrxR1): qHTS; 0.01% of 390,000 active; Thioredoxin reductase 1, cytoplasmic (Rattus norvegicus), O89049; Potency, µM (titrated, usually from 114 µM), for the others: at the highest dose activity change, negative = substrate turnover; purified TrxR1 substrate turnover, NADPH consumption readout; note: potency is the fitted concentration of half-maximal effect; nearly all actives have a fitted effect of over 50% in size
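Rat TrxR1, dispensed at 90 nM, was prereduced with 400 uM NADPH (final) for 5 min at ~22 deg C, then incubated with compound 15 min before 400 uM selenite. A first-read NADPH fluorescence drop versus no-compound background flagged substrates.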
An asterisk follows results filed as active; i = inactive; ? = inconclusive; nt = not tested or not shown; [ ] = remark or other dose. Hits are enriched below; roughly 1.2% of the tested compounds scored in any of these assays. Unless noted, calls come from the whole dose curve; as a rule, active = well fitted curve in the direction sought with a large enough effect; inconclusive = small, poorly fitted or top-dose-only effect, or another doubt; inactive = no such curve, though single readings can be large; an effect the other way counts as inactive or inconclusive. Unless noted, % is set by controls: 0 for no effect and ±100 for the full control effect.

SMILES	PKM2 act	TrxR1 inh	GALK inhibitor	PI4K2A inh	TrxR1 substrate
CCOC(=O)c1cc(C)sc1/N=C/C1C(=O)NC(=S)NC1=O	-11%	0.71µM*	13%	?	-5%[57.1 µM]
CSc1ncc(/C=C2/C(=O)NC(=O)N(c3ccc(C)cc3)C2=O)cn1	1%	7.9µM*	-1%	-11	1%
CCCC(=O)NC(Oc1ccc(C(C)=O)cc1)C(Cl)(Cl)Cl (centres undefined)	-1%	25µM*	-1%	-7	2%
CSc1ncc(/C=C2/C(=O)NC(=O)N(c3ccc(Cl)cc3)C2=O)cn1	-1%	6.3µM*	-1%	-3	0%[57.1 µM]
CC1Sc2c(C(=O)O)c(=O)c3cc(F)c(N4CCNCC4)cc3n21 (centres undefined)	nt	nt	nt	-5	nt
N[C@@H](Cn1ccc(=O)c(O)c1)C(=O)O	nt	21%[57.1 µM]	nt	5	12%[57.1 µM]
CCOC(=O)c1c(/N=C/C2C(=O)NC(=S)NC2=O)sc2c1CCC2	11%	18µM*	-1%	4	-4%[57.1 µM]
Cc1cc(C=C2C(=O)NC(=O)NC2=O)c(C)n1-c1ccc2c(c1)OCO2	-1%	-35%	-3%	-15	-11%
CCOc1ccc(N2C(=O)/C(=C/c3ccco3)C(=O)NC2=S)cc1	20%	?	3%	-81*	-4%
CCC(=O)C(CCN(C)C)(c1ccccc1)c1ccccc1	nt	nt	nt	1	nt
Cc1ccc(N2C(=O)NC(=O)/C(=C\c3cnc(-c4ccccc4)nc3)C2=O)cc1	2%	3.5µM*	4%	-13	2%
O=C(O)c1ccccc1-c1ccc(C=C2C(=O)N(c3ccccc3)C(=S)N(c3ccccc3)C2=O)o1	12%	8.9µM*	-3%	-15	1%
CCOC(=O)c1c(/N=C/C2C(=O)NC(=S)NC2=O)sc(C)c1C	-19%	nt	6%	nt	nt
O=C1NC(=O)N(c2ccccc2)C(=O)/C1=C\c1ccc([N+](=O)[O-])o1	0%	nt	-5%	nt	nt
O=C1NC(=O)N(c2ccccc2)C(=O)/C1=C\c1ccc([N+](=O)[O-])s1	28%	56µM*	nt	-23	-19%
CCOC(=O)N1C(C)CN(/[N+]([O-])=N/Oc2ccc([N+](=O)[O-])cc2[N+](=O)[O-])CC1C (centres undefined)	nt	25µM*	nt	nt	-12%
CC(Cc1ccccc1)NCCn1cnc2c1c(=O)n(C)c(=O)n2C (centres undefined)	nt	nt	nt	i	nt
Nc1ccc2ccc3cccc[n+]3c2c1	1%	71µM*	-6%	-7	-17%
CCC(OC(C)=O)C(CC(C)NC)(c1ccccc1)c1ccccc1 (centres undefined)	nt	nt	nt	i	nt
CCN(CC)C(=O)c1ccc2c(c1)C1C(Cl)C(Sc3ccccc3[N+](=O)[O-])CC1C(C(=O)O)N2 (centres undefined)	-15%	50µM*	8%	-23	4%
CN1C(=O)C(=Cc2ccccc2Oc2ccc(Cl)c(F)c2)C(=O)N(C)C1=O	0%	11µM*	6%	-15	-6%
Cc1ccccc1N1C(=O)NC(=O)/C(=C/c2ccc(N3CCOCC3)o2)C1=O	2%	-46%	-3%	-5	-7%[57.1 µM]
Cc1ccc(N2C(=O)NC(=O)/C(=C/c3cnn(-c4ccc(C)cc4)c3)C2=O)cc1	23%	?	-4%	-4	-2%
Cc1ccc(N=Nc2cc(C)ccc2N)cc1	-34%	17%	5%	?	-9%
COc1ccc(N2C(=O)NC(=O)/C(=C\c3ccccc3[N+](=O)[O-])C2=O)cc1	7%	10µM*	5%	-10	-6%
SMILES	PKM2 act	TrxR1 inh	GALK inhibitor	PI4K2A inh	TrxR1 substrate
Cc1ccc(N2C(=O)NC(=O)/C(=C/c3ccoc3)C2=O)cc1	27%	-5%[57.1 µM]	nt	-24	-6%[57.1 µM]
COC(=O)[C@@H]1[C@@H](C(=O)OC)C2(c3ccccc3-c3ccccc32)N(c2ccc(Cl)cc2)N1C#N	7%	11µM*	-2%	22	-3%
Cc1cc(/C=C2\C(=O)NC(=O)N(c3ccc(Cl)cc3)C2=O)c(C)n1C	1%	?	1%	-1	-6%
O=C1NC(=O)C(=Cc2ccc(-c3ccccc3[N+](=O)[O-])o2)C(=O)N1	18µM*	0%[57.1 µM]	5%	-25	5%[57.1 µM]
COC(=O)C1(C)C=C2C(=C(C)C(=O)C2C)CN1 (centres undefined)	2%	nt	nt	nt	nt
CCOC(=O)c1oc2ccc(S(=O)(=O)n3nc(-c4ccc(Br)cc4)cc3N)cc2c1C	nt	30%	nt	0	-1%
Cc1cc(O)c2c(c1)C(=O)[C@@]13C(=C2O)C(=O)[C@H]2C(O)[C@@H]1[C@H]1C(O)[C@@H]3C(=O)C3=C(O)c4c(O)cc(C)cc4C(=O)[C@@]312 (some centres undefined)	nt	nt	nt	-76*	nt
CN1C(=O)C(=Cc2ccc(-c3cccc(Cl)c3)o2)C(=O)N(C)C1=O	12%	nt	nt	nt	nt
CC(N)[C@H](O)c1ccc(O)c(O)c1 (some centres undefined)	nt	18µM*	nt	-4	9%[57.1 µM]
CC(C)(C)NC(=O)CN1C(=O)[C@@H](Cc2c[nH]c3ccccc23)N=C(c2ccccc2)c2ccccc21	nt	nt	nt	-2	nt
Cc1ccc2c(c1)C1CN(C)CCC1N2C(=O)c1cccs1 (centres undefined)	5%	-4%	-2%	3	8%
C=C1C=C(C(F)F)n2ncc(C(=O)NCc3ccccc3F)c2N1	nt	?	nt	nt	-2%
CCC(C)N1C(=O)/C(=C/c2ccc3c(c2)CCN3CCCCl)C(=O)NC1=S (centres undefined)	-2%	13µM*	-8%	-21	0%
C=CC[C@@H](CC/C=C/C=C/CC/C=C\[C@@H]1CSC([C@@H]2C[C@@H]2C)=N1)OC	nt	50µM*	nt	-3	0%
CC1(C)N([O])C(c2ccc(C(=O)O)cc2)=[N+]([O-])C1(C)C	nt	-3%	nt	nt	-10%
O=C(Cc1ccc(N(CCCl)CCCl)cc1)NC(Cc1ccc(Cl)cc1)C(=O)O (centres undefined)	0%[11.5 µM]	40µM*	-4%	-4	4%
O=C1NC(=O)C(=Cc2cccs2)C(=O)N1	nt	9%[2.29 µM]	nt	-25	9%[2.29 µM]
